In test [1] the target is Tyrosine-protein kinase SYK (Homo sapiens) (UniProt P43405). As to conditions: at 10 µM.
Test [2] addresses T1, Mitogen-activated protein kinase kinase kinase 7 (Homo sapiens) (UniProt O43318).
T1 sequence (whole entry): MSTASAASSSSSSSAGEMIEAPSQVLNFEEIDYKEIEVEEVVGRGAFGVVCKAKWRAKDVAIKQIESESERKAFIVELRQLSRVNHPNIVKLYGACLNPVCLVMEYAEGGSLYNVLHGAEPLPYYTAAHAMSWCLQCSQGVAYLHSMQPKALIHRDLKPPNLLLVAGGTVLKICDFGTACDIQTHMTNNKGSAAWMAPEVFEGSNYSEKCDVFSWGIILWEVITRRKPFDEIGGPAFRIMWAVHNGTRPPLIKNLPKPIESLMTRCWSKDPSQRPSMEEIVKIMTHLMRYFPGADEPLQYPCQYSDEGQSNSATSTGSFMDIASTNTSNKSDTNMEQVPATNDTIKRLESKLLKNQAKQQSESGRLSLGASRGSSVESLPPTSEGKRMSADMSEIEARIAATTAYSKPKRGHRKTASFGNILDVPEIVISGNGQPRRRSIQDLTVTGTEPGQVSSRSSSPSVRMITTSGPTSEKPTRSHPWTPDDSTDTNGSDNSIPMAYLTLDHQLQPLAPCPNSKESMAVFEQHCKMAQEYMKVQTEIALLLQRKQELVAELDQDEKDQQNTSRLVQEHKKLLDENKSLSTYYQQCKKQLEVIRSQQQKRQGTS
As to conditions: at 1 µM.

The target in test [3] is T1, Mitogen-activated protein kinase kinase kinase 7 (Homo sapiens). Particulars: at 10 µM.
In test [4] the target is T2, Serine/threonine-protein kinase TAO1 (Homo sapiens) (UniProt Q7L7X3).
T2 sequence (whole entry): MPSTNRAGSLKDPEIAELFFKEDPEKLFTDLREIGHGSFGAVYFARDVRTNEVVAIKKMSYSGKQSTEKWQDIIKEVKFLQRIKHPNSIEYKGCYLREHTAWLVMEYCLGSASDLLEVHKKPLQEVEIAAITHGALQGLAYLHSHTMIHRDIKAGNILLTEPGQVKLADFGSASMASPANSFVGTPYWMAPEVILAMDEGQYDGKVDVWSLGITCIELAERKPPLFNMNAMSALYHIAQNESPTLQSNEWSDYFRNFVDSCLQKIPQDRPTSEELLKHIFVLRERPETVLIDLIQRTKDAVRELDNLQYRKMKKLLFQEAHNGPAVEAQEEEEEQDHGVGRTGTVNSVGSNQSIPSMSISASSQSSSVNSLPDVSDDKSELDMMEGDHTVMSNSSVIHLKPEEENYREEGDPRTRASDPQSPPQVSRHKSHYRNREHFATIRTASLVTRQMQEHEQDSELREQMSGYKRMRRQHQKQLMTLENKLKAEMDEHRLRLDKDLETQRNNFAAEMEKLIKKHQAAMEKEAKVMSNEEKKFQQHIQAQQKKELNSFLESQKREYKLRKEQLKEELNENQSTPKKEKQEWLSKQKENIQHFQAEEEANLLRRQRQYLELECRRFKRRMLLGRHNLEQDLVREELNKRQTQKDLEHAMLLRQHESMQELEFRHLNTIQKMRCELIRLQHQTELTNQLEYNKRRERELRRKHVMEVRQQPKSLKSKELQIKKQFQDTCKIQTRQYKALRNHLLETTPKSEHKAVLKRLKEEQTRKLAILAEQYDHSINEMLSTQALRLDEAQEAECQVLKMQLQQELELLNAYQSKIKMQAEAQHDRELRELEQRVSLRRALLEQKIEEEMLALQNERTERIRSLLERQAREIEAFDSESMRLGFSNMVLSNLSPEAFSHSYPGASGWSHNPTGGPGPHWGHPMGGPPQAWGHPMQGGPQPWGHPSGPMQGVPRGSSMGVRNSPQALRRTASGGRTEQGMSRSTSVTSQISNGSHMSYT
As to conditions: at 1 µM.

Test [5] deals with T2, Serine/threonine-protein kinase TAO1 (Homo sapiens). Particulars: at 10 µM.
The target of test [6] is T3, Serine/threonine-protein kinase TAO2 (Homo sapiens) (UniProt Q9UL54).
T3 sequence (whole entry): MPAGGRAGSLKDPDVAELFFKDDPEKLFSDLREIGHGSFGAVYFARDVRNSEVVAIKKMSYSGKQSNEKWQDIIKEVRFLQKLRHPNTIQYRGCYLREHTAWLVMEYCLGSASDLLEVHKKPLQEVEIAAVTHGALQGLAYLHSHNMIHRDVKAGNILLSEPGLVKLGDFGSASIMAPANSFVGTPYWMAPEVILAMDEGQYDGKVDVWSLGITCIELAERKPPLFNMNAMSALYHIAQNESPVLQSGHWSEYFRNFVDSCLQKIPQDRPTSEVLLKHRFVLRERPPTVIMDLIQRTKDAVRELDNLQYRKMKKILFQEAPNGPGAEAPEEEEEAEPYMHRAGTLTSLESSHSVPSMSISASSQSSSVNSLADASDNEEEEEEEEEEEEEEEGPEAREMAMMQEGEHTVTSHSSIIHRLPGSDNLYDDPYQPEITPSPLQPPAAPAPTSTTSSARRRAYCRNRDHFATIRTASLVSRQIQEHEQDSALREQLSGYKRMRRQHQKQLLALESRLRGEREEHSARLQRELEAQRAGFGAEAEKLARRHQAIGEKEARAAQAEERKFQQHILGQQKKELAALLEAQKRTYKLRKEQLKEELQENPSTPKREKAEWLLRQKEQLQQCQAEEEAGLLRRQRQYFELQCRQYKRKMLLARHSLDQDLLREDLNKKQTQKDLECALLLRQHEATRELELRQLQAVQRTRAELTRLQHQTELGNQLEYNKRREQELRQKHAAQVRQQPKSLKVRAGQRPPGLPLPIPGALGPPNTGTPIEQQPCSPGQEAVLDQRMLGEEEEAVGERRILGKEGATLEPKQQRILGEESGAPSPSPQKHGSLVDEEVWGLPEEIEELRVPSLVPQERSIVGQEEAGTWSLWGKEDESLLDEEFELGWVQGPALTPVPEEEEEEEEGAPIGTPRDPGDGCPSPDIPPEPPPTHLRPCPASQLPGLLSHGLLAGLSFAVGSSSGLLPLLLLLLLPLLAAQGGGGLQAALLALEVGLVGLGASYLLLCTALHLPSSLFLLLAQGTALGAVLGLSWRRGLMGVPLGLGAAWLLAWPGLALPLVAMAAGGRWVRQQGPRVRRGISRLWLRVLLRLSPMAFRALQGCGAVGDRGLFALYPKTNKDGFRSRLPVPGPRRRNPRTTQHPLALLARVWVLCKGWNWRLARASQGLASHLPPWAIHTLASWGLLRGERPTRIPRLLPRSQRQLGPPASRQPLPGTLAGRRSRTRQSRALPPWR
Particulars: at 1 µM.

Test [7] addresses T3, Serine/threonine-protein kinase TAO2 (Homo sapiens). As to conditions: at 10 µM.
Test [8] has as its target T4, Serine/threonine-protein kinase TAO3 (Homo sapiens) (UniProt Q9H2K8).
T4 sequence (whole entry): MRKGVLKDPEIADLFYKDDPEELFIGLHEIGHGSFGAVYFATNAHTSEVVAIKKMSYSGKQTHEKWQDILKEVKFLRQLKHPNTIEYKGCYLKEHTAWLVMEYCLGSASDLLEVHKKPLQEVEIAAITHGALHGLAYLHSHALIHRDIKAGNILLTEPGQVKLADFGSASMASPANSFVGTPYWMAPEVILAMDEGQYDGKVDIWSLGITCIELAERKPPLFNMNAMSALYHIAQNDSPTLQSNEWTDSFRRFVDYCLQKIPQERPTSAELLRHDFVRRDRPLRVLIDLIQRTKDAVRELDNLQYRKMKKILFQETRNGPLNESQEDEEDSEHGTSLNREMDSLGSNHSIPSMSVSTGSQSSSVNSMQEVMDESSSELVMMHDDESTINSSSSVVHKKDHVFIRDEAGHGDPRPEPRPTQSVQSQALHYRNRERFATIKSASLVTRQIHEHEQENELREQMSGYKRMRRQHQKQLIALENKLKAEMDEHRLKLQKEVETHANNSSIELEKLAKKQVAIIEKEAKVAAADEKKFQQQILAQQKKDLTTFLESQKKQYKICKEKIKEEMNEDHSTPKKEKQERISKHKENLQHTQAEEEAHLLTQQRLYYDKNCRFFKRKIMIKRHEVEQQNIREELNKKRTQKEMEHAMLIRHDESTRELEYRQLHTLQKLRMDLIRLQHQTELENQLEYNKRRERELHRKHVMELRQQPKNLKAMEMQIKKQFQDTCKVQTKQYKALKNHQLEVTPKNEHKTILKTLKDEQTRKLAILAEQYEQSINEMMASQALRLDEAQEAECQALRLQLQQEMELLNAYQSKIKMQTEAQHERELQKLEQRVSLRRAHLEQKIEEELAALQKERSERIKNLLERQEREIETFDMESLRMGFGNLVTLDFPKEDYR
As to conditions: at 1 µM.

In test [9] the target is T4, Serine/threonine-protein kinase TAO3 (Homo sapiens). As to conditions: at 10 µM.
Test [10] deals with T5, Serine/threonine-protein kinase TBK1 (Homo sapiens) (UniProt Q9UHD2).
T5 sequence (whole entry): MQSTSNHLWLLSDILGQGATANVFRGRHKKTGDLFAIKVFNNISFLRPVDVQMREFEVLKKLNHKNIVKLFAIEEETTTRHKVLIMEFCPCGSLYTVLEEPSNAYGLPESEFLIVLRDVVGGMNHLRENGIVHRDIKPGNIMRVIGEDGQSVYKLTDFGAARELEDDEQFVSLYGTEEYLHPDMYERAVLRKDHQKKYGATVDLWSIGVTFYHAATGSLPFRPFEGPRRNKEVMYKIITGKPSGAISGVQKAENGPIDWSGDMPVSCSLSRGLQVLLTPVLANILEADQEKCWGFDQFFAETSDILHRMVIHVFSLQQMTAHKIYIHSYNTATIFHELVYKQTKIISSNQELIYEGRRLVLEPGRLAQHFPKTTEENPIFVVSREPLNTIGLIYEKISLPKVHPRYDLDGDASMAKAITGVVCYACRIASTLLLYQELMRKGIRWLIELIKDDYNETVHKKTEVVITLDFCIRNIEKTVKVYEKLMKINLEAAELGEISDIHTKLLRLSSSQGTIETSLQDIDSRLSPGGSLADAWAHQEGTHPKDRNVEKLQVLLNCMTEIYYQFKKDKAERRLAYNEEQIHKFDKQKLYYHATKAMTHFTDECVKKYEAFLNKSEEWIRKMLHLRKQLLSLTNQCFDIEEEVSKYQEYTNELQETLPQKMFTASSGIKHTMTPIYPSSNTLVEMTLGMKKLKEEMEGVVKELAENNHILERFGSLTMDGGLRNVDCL
As to conditions: at 1 µM.

For test [11], the target named is T5, Serine/threonine-protein kinase TBK1 (Homo sapiens). As to conditions: at 10 µM.
Test [12] deals with T6, TGF-beta receptor type-1 (Homo sapiens) (UniProt P36897).
T6 sequence (whole entry): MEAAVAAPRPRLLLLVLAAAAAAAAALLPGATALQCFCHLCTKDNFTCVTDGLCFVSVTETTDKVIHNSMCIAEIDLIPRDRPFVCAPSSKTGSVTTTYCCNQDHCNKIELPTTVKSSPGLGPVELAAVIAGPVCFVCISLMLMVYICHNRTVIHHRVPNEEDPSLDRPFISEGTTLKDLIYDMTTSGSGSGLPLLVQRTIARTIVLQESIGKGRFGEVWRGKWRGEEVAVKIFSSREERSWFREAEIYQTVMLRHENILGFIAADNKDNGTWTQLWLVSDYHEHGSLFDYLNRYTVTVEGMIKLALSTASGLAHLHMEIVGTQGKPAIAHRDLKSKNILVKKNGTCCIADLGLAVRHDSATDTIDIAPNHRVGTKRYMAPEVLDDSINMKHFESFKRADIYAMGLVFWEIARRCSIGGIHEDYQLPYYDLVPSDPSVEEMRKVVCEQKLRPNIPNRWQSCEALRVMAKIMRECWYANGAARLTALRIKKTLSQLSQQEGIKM
As to conditions: at 1 µM.

For test [13], the target named is T6, TGF-beta receptor type-1 (Homo sapiens). Particulars: at 10 µM.
The target of test [14] is Insulin-like growth factor 1 receptor (Homo sapiens) (UniProt P08069). Particulars: at 1 µM.
Chain of Insulin-like growth factor 1 receptor (Homo sapiens) (P08069 31-736 limits assumed): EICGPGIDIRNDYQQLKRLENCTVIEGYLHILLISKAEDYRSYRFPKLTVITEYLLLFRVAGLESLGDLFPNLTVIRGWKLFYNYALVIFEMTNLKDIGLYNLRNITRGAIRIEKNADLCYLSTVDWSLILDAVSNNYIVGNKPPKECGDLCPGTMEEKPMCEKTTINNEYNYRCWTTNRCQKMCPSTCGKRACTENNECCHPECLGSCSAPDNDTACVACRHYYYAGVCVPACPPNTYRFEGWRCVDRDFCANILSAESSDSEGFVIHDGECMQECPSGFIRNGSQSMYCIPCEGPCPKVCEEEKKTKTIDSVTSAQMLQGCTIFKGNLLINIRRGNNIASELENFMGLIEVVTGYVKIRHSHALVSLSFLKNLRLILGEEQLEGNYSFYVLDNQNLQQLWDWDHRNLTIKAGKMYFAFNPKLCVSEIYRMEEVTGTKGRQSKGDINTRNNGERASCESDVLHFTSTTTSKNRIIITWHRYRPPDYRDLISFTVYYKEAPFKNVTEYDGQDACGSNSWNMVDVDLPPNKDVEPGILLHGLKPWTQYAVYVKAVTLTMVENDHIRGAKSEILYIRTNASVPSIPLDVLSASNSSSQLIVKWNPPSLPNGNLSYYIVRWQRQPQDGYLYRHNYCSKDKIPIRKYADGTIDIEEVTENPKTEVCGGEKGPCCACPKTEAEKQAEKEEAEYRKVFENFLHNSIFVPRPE
Chain of Insulin-like growth factor 1 receptor (Homo sapiens) (P08069 741-1367 limits assumed): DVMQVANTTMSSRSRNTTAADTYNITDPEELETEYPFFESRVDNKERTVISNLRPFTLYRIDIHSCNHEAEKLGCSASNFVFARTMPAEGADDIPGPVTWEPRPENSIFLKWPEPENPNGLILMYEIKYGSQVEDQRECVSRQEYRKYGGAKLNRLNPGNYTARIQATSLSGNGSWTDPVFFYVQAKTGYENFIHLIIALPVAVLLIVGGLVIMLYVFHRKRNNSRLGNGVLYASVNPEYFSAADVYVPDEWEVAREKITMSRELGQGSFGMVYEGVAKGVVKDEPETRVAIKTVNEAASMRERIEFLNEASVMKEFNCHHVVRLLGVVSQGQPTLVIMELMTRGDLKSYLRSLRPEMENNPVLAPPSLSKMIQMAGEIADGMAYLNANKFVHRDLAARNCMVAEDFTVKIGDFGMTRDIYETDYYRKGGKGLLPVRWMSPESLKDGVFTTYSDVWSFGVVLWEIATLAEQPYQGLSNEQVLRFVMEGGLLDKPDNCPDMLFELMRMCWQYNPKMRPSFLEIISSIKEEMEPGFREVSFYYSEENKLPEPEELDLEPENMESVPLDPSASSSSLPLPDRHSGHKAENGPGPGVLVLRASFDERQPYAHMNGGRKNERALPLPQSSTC
Test [15] shares this target. As to conditions: at 10 µM.
Test [16] concerns the target T7, Inhibitor of nuclear factor kappa-B kinase subunit beta (Homo sapiens) (UniProt O14920).
T7 sequence (whole entry): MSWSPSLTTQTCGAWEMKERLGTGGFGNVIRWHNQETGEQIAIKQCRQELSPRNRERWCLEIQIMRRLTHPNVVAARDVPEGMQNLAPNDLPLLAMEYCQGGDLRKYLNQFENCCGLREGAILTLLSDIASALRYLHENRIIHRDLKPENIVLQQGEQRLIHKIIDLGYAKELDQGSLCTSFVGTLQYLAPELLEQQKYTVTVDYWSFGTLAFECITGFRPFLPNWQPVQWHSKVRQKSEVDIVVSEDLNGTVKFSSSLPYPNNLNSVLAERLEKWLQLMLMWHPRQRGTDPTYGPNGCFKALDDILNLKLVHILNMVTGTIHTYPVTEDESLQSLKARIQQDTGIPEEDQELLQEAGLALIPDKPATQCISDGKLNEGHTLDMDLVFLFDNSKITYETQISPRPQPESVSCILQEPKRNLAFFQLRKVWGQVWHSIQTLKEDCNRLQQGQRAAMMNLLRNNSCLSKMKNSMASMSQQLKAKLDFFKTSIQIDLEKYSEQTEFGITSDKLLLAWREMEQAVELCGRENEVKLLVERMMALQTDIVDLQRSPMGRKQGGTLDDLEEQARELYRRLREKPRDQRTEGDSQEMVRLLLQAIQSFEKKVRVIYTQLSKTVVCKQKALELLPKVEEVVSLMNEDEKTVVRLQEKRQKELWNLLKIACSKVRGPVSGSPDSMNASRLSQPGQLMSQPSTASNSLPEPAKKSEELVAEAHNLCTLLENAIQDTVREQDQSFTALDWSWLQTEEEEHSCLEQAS
As to conditions: at 10 µM.

Test [17] deals with Insulin receptor (Homo sapiens) (UniProt P06213). As to conditions: at 1 µM.
Chain of Insulin receptor (Homo sapiens) (P06213 28-758 limits assumed): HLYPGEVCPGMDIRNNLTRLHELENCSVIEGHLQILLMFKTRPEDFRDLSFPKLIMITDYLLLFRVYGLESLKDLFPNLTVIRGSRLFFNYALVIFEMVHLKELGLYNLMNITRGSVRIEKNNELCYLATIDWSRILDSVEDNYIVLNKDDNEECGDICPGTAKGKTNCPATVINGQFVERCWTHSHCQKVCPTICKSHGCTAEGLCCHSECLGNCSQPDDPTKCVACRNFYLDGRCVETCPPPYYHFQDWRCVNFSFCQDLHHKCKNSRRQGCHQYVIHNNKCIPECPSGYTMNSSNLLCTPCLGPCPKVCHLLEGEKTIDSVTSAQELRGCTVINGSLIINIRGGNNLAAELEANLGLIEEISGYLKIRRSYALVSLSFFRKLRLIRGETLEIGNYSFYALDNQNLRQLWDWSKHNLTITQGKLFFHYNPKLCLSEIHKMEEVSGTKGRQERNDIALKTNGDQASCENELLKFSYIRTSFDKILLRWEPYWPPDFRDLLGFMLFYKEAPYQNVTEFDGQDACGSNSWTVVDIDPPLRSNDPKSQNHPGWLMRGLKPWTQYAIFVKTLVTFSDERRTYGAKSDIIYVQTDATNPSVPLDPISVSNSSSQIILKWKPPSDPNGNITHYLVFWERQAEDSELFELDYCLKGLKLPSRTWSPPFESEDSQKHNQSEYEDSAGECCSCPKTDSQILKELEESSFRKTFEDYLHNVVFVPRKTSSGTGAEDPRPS
Chain of Insulin receptor (Homo sapiens) (P06213 763-1382 limits assumed): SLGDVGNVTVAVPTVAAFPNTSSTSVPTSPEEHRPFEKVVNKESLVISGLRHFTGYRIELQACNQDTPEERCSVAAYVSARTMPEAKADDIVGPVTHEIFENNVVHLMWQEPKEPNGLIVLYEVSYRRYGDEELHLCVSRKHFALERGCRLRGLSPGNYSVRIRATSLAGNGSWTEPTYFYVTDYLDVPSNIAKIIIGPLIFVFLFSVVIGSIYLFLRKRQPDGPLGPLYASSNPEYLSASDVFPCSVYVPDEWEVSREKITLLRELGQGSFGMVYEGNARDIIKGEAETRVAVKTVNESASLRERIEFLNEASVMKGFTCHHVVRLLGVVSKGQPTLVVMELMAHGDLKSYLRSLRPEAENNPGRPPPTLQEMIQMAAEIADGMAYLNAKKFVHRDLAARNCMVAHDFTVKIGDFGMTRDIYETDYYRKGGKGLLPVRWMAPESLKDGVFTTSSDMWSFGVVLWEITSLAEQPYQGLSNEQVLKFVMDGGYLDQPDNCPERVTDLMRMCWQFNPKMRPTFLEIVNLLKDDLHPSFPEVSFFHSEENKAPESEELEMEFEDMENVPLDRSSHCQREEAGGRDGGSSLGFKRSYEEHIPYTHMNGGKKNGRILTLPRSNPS

One molecule from ChEMBL document CHEMBL2218924, “A broad activity screen in support of a chemogenomic map for kinase signalling research and drug discovery” (Biochem J, 2013) can be followed below.

Consider `CC(C)[C@H](CO)Nc1nc(Nc2cc(N)cc(Cl)c2)c2ncn(C(C)C)c2n1`, for which the residual activity in [1] was found to be 73%; in [2], 85%; in test [3] it was 30%; in [4], 92%; in test [5] it was 52%; in test [6], 88%. Also, the residual activity in [7] was found to be 73%; in [8], 93%; in [9], 54%; in [10], 97%; in test [11] it was 43%; in test [12], 98%. The residual activity in test [13] was 91%; in test [14], 75%; in test [15] it was 17%; in test [16], 88%; in test [17], 90%.
